In PubChem BioAssay (Tox21) one finds Potency data, which are given here for 40 molecules.

“And” between values parts separate entries of the source, which are not always exact repeats. Equal values may be shown once. Inconclusive results are not listed. A call without a number means that no potency is given here. The source made the active and inactive calls. Calls follow the shape of the dose curve; as a rule, active = well fitted cell-killing curve with a large enough effect in the repeat runs; inconclusive = weak or mixed curves; inactive = flat fitted curve, though single readings scatter.
Potency is read from the fitted curve at half-maximal effect.

The experiment in a line: qHTS RealTime-Glo MT Cell Viability Assay in HepG2 cells - 16 hour (AID 1224885). Also: nearly all actives have a fitted effect of over 50% in size. The conditions noted are these: RealTime-Glo luminescence; series mostly up to 76.8 µM. An excerpt: U.S. Tox21 Program National Center for Advancing Translational Sciences [NCATS] NIH Chemical Genomics Center [NCGC] U.S. Environmental Protection Agency [EPA] National Institutes of Environmental Health Sciences [NIEHS] National Toxicology Program [NTP] U.S. Food and Drug Administration [FDA] Tox21 Assay Overview: Measure of cell viability is critical in the cell-base assay. Analysis of cell viability is necessary for the characterization of cell responses to cytotoxic drugs and environmental stress. A RealTime-Glo MT Cell Viability Assay to monitor cell viability in real time of continues cell culture during 40 hours of compound treatment was used to screen Tox21 10K library compounds in HepG2 cells. The RealTime-Glo MT Cell Viability Assay is a nonlytic, homogeneous, bioluminescent method to measure cell viability in real time using a simple, plate-based method. The assay involves adding NanoLuc luciferase and a cell-permeant prosubstrate to cells in culture. Viable cells reduce the proprietary prosubstrate to generate a substrate for NanoLuc luciferase. This substrate diffuses from cells into the surrounding culture medium, where it is rapidly used by the NanoLuc Enzyme to produce a luminescent signal. The signal correlates with the number of viable cells, making the assay well suited for cytotoxicity studies.
Tox21 Assay Protocol Summary: The mixture of HepG2 cell suspension and reagents were dispensed at 600cells/6 ul/well in 1536-well tissue culture treated black solid bottom plates using a Multidrop dispenser. After the assay plates were incubated at a 37 C/5% CO2 incubator for 5 hours, 23 nL of compounds dissolved in DMSO, positive and negative controls was transferred to the assay plate by a pintool work station. The plates were incubated at 37 C for 40 hours. The luminescence intensity were measured at 0h, 8h, 16h, 24h, 32h and 40h time points using ViewLux plate reader during compound treatment.
With `O=C(O)c1nn(Cc2ccc(Cl)cc2Cl)c2ccccc12`, the Potency result is “inactive”.

Take `CC1CC(=O)O1` (stereo not given): the Potency entry was “inactive”.

Turning to `ClCC(Cl)CCl`, the Potency result was “inactive”.

`Cl`: the Potency entry was “inactive”.

With `CNC(=O)CSP(=S)(OC)OC`, the Potency entry was “inactive”.

Regarding `O=C(O)CF`, the Potency result was “inactive”.

As for `Cc1ccc(N=CN(C)C=Nc2ccc(C)cc2C)c(C)c1`, the Potency entry is “inactive”.

On to `CCCCC(C#N)(Cn1cncn1)c1ccc(Cl)cc1` (stereo not given), for which the Potency entry was “inactive”.

As to `CCC1(c2ccc(N)cc2)CCC(=O)NC1=O` (stereo not given), the Potency result was “inactive”.

With `COc1ccc(O)c(C(C)(C)C)c1`, the Potency entry is “inactive”.

For the molecule `CC(C)(O)C#N`, the Potency entry was “inactive”.

For the molecule `COP(=S)(OC)Oc1ccc(S(=O)(=O)N(C)C)cc1`, the Potency result was “inactive”.

Consider `CCNCC`, for which the Potency entry was “inactive”.

`CCN(CC)C(=O)C(C)Oc1cccc2ccccc12` (stereo not given): the Potency result is “inactive”.

Take `Cn1c(-c2ccccc2)cc(-c2ccccc2)[n+]1C`: the Potency result was “inactive”.

On to `O=C1Nc2ccc(Cl)cc2C(c2ccccc2)=NC1O` (stereo not given), for which the Potency result is “inactive”.

As for `C=CC(=O)OCC(CC)(COC(=O)C=C)COC(=O)C=C`, the Potency was 25.2 µM (active) and 13.8 µM (active).

Turning to `CC1(C)Cc2cccc(O)c2O1`, the Potency result is “inactive”.

As for `S=c1[nH]c2ccccc2[nH]1`, the Potency entry was “inactive”.

As for `O=NN1CCOCC1`, the Potency result was “inactive”.

Turning to `CSc1nc(NC(C)C)nc(NC(C)C)n1`, the Potency result was “inactive”.

`COP(=S)(OC)SCn1nnc2ccccc2c1=O`: the Potency entry is “inactive”.

In the case of `Cc1cccc(N=Nc2ccc(N(C)C)cc2)c1`, the Potency entry is “inactive”.

Regarding `C[C@]12CC[C@H]3[C@@H](CCC4=CC(=O)CC[C@@H]43)[C@@H]1CC[C@@H]2O`, the Potency entry was “inactive”.

Turning to `CCCCSP(=O)(SCCCC)SCCCC`, the Potency result was “inactive”.

In the case of `O=[N+]([O-])/N=C1\NCCN1Cc1ccc(Cl)nc1`, the Potency result is “inactive”.

With `O=C1C(Cl)=C(Cl)C(=O)c2ccccc21`, the Potency was 21.9 µM (active) and 6.92 µM (active).

As to `Brc1ccc(Br)cc1`, the Potency result is “inactive”.

For `CC(C)(C#N)N=NC(C)(C)C#N`, the Potency entry is “inactive”.

Turning to `CCOP(=O)(OCC)OCC`, the Potency entry is “inactive”.

For `CN(C)P(=O)(N(C)C)N(C)C`, the Potency entry is “inactive”.

Consider `Clc1cccc(Cl)c1`, for which the Potency result is “inactive”.

Turning to `N#CC(c1ccccc1)c1ccccc1`, the Potency result was “inactive”.

As to `CC(O)CN(CC(C)O)CC(C)O` (stereo not given), the Potency result is “inactive”.

As for `O=NN(c1ccccc1)c1ccccc1`, the Potency result was “inactive”.

In the case of `C[N+](C)(C)CC(=O)O`, the Potency result was “inactive”.

Regarding `Clc1cccc(C(Cl)(Cl)Cl)n1`, the Potency entry is “inactive”.

As for `Nc1ccc([N+](=O)[O-])cc1N`, the Potency result is “inactive”.

For the molecule `Nc1ncn[nH]1`, the Potency entry was “inactive”.

On to `CS(=O)(=O)NC(=O)c1cc(Oc2ccc(C(F)(F)F)cc2Cl)ccc1[N+](=O)[O-]`, for which the Potency entry is “inactive”.
